Test results reported in publication PMC13494018.
Unmarked numbers belong to inactive results. The rule behind the calls is not given here.

Target: CD276, Q5ZPR3
Sequence (Q5ZPR3 whole entry): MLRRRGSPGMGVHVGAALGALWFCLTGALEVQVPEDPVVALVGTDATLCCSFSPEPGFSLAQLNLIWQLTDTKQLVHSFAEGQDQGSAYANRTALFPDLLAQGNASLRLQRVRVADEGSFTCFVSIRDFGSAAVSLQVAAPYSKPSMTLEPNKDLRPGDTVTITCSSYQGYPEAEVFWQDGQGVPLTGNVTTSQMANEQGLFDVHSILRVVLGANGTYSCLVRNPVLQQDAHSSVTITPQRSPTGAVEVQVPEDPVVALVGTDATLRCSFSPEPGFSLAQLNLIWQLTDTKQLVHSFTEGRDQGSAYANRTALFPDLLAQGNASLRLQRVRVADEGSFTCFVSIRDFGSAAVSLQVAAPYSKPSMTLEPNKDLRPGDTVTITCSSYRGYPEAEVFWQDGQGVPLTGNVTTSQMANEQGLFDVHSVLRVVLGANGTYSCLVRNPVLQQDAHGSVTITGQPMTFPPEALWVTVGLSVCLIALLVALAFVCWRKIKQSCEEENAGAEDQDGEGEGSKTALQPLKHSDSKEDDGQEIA

Binder	binding in a display sort
design_619_5728adc2-0aea-404f-92dd-a4575c53f550_1938_dldesign_0_cycle1_af2pred (protein) AKEEAKKLLEKTKKEAEKAVKEAEAGTPTTAAEQAVKVLEFGKEAVEKARELGDEETAEQIAQVTNEAVAKITKAAIAKAK	not found
design_619_5728adc2-0aea-404f-92dd-a4575c53f550_1976_dldesign_0_cycle1_af2pred (protein) SPALLAARKAITETAAATINALTDPAAANLVGRAMIQGLQLAQQGEAAGAHAAAAVAALALVEAAAAAARALDAAAA	not found
design_619_5728adc2-0aea-404f-92dd-a4575c53f550_2058_dldesign_0_cycle1_af2pred (protein) AAVAQSQLQITQNLVAWALSQLTTYGPAQGATIAKAVRDLALAAGLPEAVADELAAGAAGTAAEAKAKGAQAVALAQAAVAA	not found
design_619_5728adc2-0aea-404f-92dd-a4575c53f550_2217_dldesign_0_cycle1_af2pred (protein) DPAAALEKRTAAAMLAQAKAAVDADPALGRQRIANMEQLGKASPALAPYLLPAAEEARAYLAAKEAAAAA	not found
design_619_5728adc2-0aea-404f-92dd-a4575c53f550_2222_dldesign_0_cycle1_af2pred (protein) MENLEKAKELLEKAEAYVKAAAASDLATAQALLGQAVAAGQEAVELLKDSPIYPEVSRKVVELIRAGLAAVAAKA	not found
design_619_5728adc2-0aea-404f-92dd-a4575c53f550_2329_dldesign_0_cycle1_af2pred (protein) SALTKKIEEKATKLVEEAAKTTPEEARKLATEALEIAKQSPEALSALAVELLKAAAKATPEVAAVLREVAAQAMRTAIEIARA	binds (active)
design_619_5728adc2-0aea-404f-92dd-a4575c53f550_2359_dldesign_0_cycle1_af2pred (protein) SQAQGELLEAVKYASKAMKLDPALAPQLQQAINLLVRAIVLLAQGDEAQAAEEAKKAAKLFEEAAKKASPEAAKELKKAAKEAEKAI	not found
design_619_5728adc2-0aea-404f-92dd-a4575c53f550_2492_dldesign_0_cycle1_af2pred (protein) AIADEIIALARAAAEAADPEESTRLMREAAELAVEKFPELTPEEANAVIGEFLEAAARASPEAAVIATRAAARLGAQLAA	not found
design_620_fbd04095-bef7-46a9-992d-f2cb8915922f_36_dldesign_0_cycle1_af2pred (protein) AAEEALKKLKELAEKTKKVAEEAGKVNPALAPEADFLSALAEAALNYAKKNAASPDFEKIAKKQLEQIKKALERAEKLLKEAKAQAA	not found
design_620_fbd04095-bef7-46a9-992d-f2cb8915922f_77_dldesign_0_cycle1_af2pred (protein) DAVTAQIKALGAAGVAQARADPENAVAIASRTNAQIWGLILAAGADAAASAVALEATRANAEAVRETTAAAAAAAAAAAAAAAA	not found
design_620_fbd04095-bef7-46a9-992d-f2cb8915922f_119_dldesign_0_cycle1_af2pred (protein) REAAAEELRRLAEEARRLGEAGTPEVRSMARMMATAMEVIARGGNVELALEALRAAAAGIANDGKFGAEMEELARRAEEAVR	not found
design_620_fbd04095-bef7-46a9-992d-f2cb8915922f_158_dldesign_0_cycle1_af2pred (protein) IDTQANLELAKKSFNAALAQARRFAKTDRQAALAALKSAEVYAEAAEAADPAAGEELRKKVEEARKEIEAA	not found
design_620_fbd04095-bef7-46a9-992d-f2cb8915922f_187_dldesign_0_cycle1_af2pred (protein) GEARRQFAEDTAAAAKQAAALYAADPEKAQQVKDAADKAVAAAESGEDAQLAGLSAIKVYQALVEAQKAA	not found
design_620_fbd04095-bef7-46a9-992d-f2cb8915922f_254_dldesign_0_cycle1_af2pred (protein) AERLRAAAERLEAAAAATPEAAEAALAEAAALAEEVAAEYPGLGQLILNTLRQAAGLSPEERARAVARQFRALADYL	not found
design_620_fbd04095-bef7-46a9-992d-f2cb8915922f_328_dldesign_0_cycle1_af2pred (protein) DPKAQAQATAETLAKQAKKAATEALKLAKELGDKETAEKMKEIIKKVEELLEKAKKGTAEEAGAAALEILKLLSEARKELEKLKKKA	not found
design_620_fbd04095-bef7-46a9-992d-f2cb8915922f_329_dldesign_0_cycle1_af2pred (protein) SAESQAKAEELLREAFKRITELADAAAKSGTEEELAKAKKEMEEIAEKVEKEAGPGAGELARNYLKTQLAAAKAAIAAAK	not found
design_620_fbd04095-bef7-46a9-992d-f2cb8915922f_347_dldesign_0_cycle1_af2pred (protein) DAVAAGQALLYAAKSQGYIGKAKKAVKEGKLEEAKEYAEKAEEYAKKSEEYAKQSGDAAVQAQAKKVQEQVKKTKEEVKKAE	not found
design_620_fbd04095-bef7-46a9-992d-f2cb8915922f_548_dldesign_0_cycle1_af2pred (protein) MNASERVIARAEAIIAEAAALGAAHPAMAGETAAIQALARSAARMARSGEHIEDAEKAVEVAEAMLAATAARAAALAA	not found
design_620_fbd04095-bef7-46a9-992d-f2cb8915922f_592_dldesign_0_cycle1_af2pred (protein) SMAEEAARAEKAAAFREQAEAILAQAQANAADAEKLQQLGQQAVELAEEAAALGDQEAAQAALRAAAQINALLVQAQ	not found

Binder	binding in a display sort
design_620_fbd04095-bef7-46a9-992d-f2cb8915922f_681_dldesign_0_cycle1_af2pred (protein) AAAEAAAAAAAAAAAAEAAARAARGREIMVRTVEAIVRQARASPDGLRLARIALRVAESAGDEEAIALARAALAELEAA	not found
design_620_fbd04095-bef7-46a9-992d-f2cb8915922f_687_dldesign_0_cycle1_af2pred (protein) ATAAEAAALRDAGVAAANSAAAAAKAGNTTAAGELLTEAVKLAAQLAALGDEAGAAEVRAAIAASSKTIIAAQAA	not found
design_620_fbd04095-bef7-46a9-992d-f2cb8915922f_790_dldesign_0_cycle1_af2pred (protein) AKAKELAKKAEKALKAAKEAAKLKPEEAAAKANKELGKVLEAQKKAVEAGAPQEALDKINAVATEIAKIALEAAKAA	not found
design_620_fbd04095-bef7-46a9-992d-f2cb8915922f_814_dldesign_0_cycle1_af2pred (protein) SALSIAQLAASTQAVMKRAAKEVKGELAKKIKEAAKLAATGEKAKEAAALLKEAAKEAPEELKPLVASAAKHAELLVAAS	not found
design_620_fbd04095-bef7-46a9-992d-f2cb8915922f_839_dldesign_0_cycle1_af2pred (protein) MSWSEKAAEAAIKRLKELAKKAVSEGGKYAELAAAAARNAALLSYAAGPEMAKKAIKVFKEAAKLYPELAPAMEQAIALIESLL	not found
design_620_fbd04095-bef7-46a9-992d-f2cb8915922f_846_dldesign_0_cycle1_af2pred (protein) AADALAGAKAALNTIKAAETNAKKLDAAGAEAQYKLAKVALESAKVHAAKLGEEGKKIAEEAKKALAATKAVAEAKKAA	not found
design_620_fbd04095-bef7-46a9-992d-f2cb8915922f_868_dldesign_0_cycle1_af2pred (protein) MEEERREELRRKAEEYIAQAEALAAQTSPSAQLLVSNLARQARRLAEAGDYEGALEVARAALEGAQAMAAQQ	not found
design_620_fbd04095-bef7-46a9-992d-f2cb8915922f_936_dldesign_0_cycle1_af2pred (protein) LTPLEKAEAAKAKADKLYEAAQKATKAEAASLYGEAAVEYAKAAAYYLRAGDAAAAAAAQANLKTAVAKSQALVAA	not found
design_620_fbd04095-bef7-46a9-992d-f2cb8915922f_946_dldesign_0_cycle1_af2pred (protein) AAALEAARRVAYGQMVLGKMKADEGLKKAESGEDLEGGIKMAEEGLKLAKEYAEYDPVKGGAAAKEIGAKLKKMKELAKKAK	not found
design_620_fbd04095-bef7-46a9-992d-f2cb8915922f_1144_dldesign_0_cycle1_af2pred (protein) DPARQATINALIKAAAEAAKLGDTALSQAAVEAAVALASAKTQEELDAAQKEADAVLAAAAKRKAAAAAA	not found
design_620_fbd04095-bef7-46a9-992d-f2cb8915922f_1150_dldesign_0_cycle1_af2pred (protein) MRERIEKVEKEAKEAYEATKKAAAAQGEAGKIIAAAADAALKRLEEAAKKAKEALEEGDLESAEKYLKEAEAQLETIKVLKESAE	not found
design_620_fbd04095-bef7-46a9-992d-f2cb8915922f_1232_dldesign_0_cycle1_af2pred (protein) SERHQQLVDFMVAAGQVALTNLAGALRTAEIVARTDPAAAVEGAKKIRELAAKTTPEDAAKMNAVADHALAAAA	not found
design_620_fbd04095-bef7-46a9-992d-f2cb8915922f_1337_dldesign_0_cycle1_af2pred (protein) ADAATQAAIDANAAQAERALAAARADPAALPYAQAAIRNLELIAAGASPETQARGLARAEALRAALAAARAAA	not found
design_620_fbd04095-bef7-46a9-992d-f2cb8915922f_1411_dldesign_0_cycle1_af2pred (protein) DELTKLAQEAADAAVRAMEAGRYLPLEEANALINEVIKLYQKASEAAVAGKLEEAKKYAKEAKAKAKEIEELAEKRRA	not found
design_620_fbd04095-bef7-46a9-992d-f2cb8915922f_1420_dldesign_0_cycle1_af2pred (protein) KQKYVNAIKANAKNLELIAEGAAQVDPALAKEAKAAAEKAKAKAEEAKKSTAEEAAALRKEVQAALAALSRALIAAAA	not found
design_620_fbd04095-bef7-46a9-992d-f2cb8915922f_1723_dldesign_0_cycle1_af2pred (protein) SAAAQQAAWQTYVDAAAEMSKLRREALASGDPEVKEKAIEEIKALADKAAANPAAAAAAKLAGENMTAALTES	not found
design_620_fbd04095-bef7-46a9-992d-f2cb8915922f_1739_dldesign_0_cycle1_af2pred (protein) AEAAELLAQLQAATAAAQAAAAAGDAAAANAHLAQAVELASQIHRVGDAAQRAQANQLLAQASRAAIAANAAAAA	not found
design_620_fbd04095-bef7-46a9-992d-f2cb8915922f_1742_dldesign_0_cycle1_af2pred (protein) AAAVATAAAQAFLAQAEKNLAAAKAALKAGDYEAAIKHAQAAIGSAQSAKLAAQSAGDAALAAQADKVIAEAKKVLAEAEKALKEA	not found
design_620_fbd04095-bef7-46a9-992d-f2cb8915922f_1750_dldesign_0_cycle1_af2pred (protein) DPAKELARRVVEANLKQLKKLLEEAGKASTEEGKKLAKEAIEKVEKLKKEALASSAAEATALTVKAIEEASKALREIKKLK	not found
